Measured values published in PubChem BioAssay AID803 (The Scripps Research Institute Molecular Screening Center, 2007).
The campaign covered roughly 140,000 compounds. About 680 (0.49%) were called active. No stated cut-off is given here; in the data, active means activation above about 5% (passing the limit was not always enough); inactive means the rest. For the sample, actives were picked, then their nearest neighbours and some compounds at random.

molecular target: Galanin receptor type 2 (Homo sapiens) (UniProt O43603); assay: human galanin receptor 2 activators – cell-based, primary screen (AID 803); conditions: GALR2-expressing cells, agonist activation read-out; at 5.6 µM; hits give high values;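 further: 0% = vehicle buffer wells and 100% = reference agonist at full effect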
Sequence (O43603 whole entry, looked up): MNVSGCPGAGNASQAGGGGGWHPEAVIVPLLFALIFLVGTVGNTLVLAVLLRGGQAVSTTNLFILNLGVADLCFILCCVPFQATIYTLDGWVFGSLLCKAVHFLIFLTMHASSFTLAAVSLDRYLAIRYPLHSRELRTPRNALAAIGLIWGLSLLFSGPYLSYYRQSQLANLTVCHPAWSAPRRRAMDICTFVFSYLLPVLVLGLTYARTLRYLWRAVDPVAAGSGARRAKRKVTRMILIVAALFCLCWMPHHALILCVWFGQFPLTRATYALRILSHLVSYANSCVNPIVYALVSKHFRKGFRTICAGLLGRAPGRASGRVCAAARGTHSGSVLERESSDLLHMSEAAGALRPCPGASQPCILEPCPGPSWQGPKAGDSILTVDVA

| Structure (SMILES) | activation |
| --- | --- |
| COc1ccccc1N1N=C(c2cccs2)CC1c1ccccc1 (configuration not stated) | 13.1% (active) |
| CCCCN1C(=O)c2ccc(C(=O)Nc3ccc(S(=O)(=O)N(C)C)cc3)cc2C1=O | -1.35% (inactive) |
| COc1cc(/C=N/n2c(C)n[nH]c2=S)ccc1OCc1ccccc1 | 1.11% (inactive) |
| Cc1cccn2c(=O)c3cc(C#N)c(=NC(=O)c4cccnc4)n(CC4CCCO4)c3nc12 (configuration not stated) | 7.52% (active) |
| COc1ccccc1C1SCCN1C(=O)c1ccc([N+](=O)[O-])cc1 (configuration not stated) | 0.57% (inactive) |
| O=C(/C=C/c1ccc(Cl)cc1)N1CCN(c2ccccc2[N+](=O)[O-])CC1 | -1.19% (inactive) |
| O=C(Nc1ccccc1)/C(=C/c1ccc([N+](=O)[O-])cc1)NC(=O)c1ccccc1 | 5.48% (active) |
| COc1ccc(Cl)cc1C(=O)NCc1cn(C)nc1C | -0.07% (inactive) |
| O=C(CCc1ccc(S(=O)(=O)N2CCOCC2)cc1)NN=C1CCCCCCC1 | -0.53% (inactive) |
| COc1cc(/C=N\NC(=O)c2nonc2N)c(OC)cc1Br | -0.75% (inactive) |
| CCN(CC)c1ccc(S(=O)(=O)N2CCOCC2)cc1NC(=O)CSc1cccc[n+]1[O-] | -0.35% (inactive) |
| COc1ccc(C(C[N+](=O)[O-])n2nc(C)cc2C)cc1 (configuration not stated) | 5.52% (active) |
| COc1cc(CN2CC(C)CC(C)C2)cc([N+](=O)[O-])c1O (configuration not stated) | 0.36% (inactive) |
| OC(COc1cccc(OCC(O)CN2CCCC2)c1)CN1CCCC1 (configuration not stated) | -0.12% (inactive) |
| C=C(C)c1cccc(C(C)(C)NC(=O)NC2CCCC2)c1 | -1.16% (inactive) |
| CCCCOc1ccc(C(=O)NCc2ccco2)cc1 | -1.35% (inactive) |
| Cc1ccc(-c2cc(N)on2)cc1 | -1.6% (inactive) |
| COc1ccc(C2CC(c3cccs3)=NN2C(=O)COC(=O)c2cc3ccccc3cc2O)cc1OC (configuration not stated) | 0.22% (inactive) |
| CN1OC(COC(=O)c2ccc(Cl)cc2)CC1c1ccccc1 (configuration not stated) | -1.93% (inactive) |
| CCCn1nc(NS(=O)(=O)c2ccccc2)c2cc3cc(C)ccc3nc21 | -2.05% (inactive) |
| COCCCNC(=S)NC(=O)c1ccc([N+](=O)[O-])cc1 | -2.33% (inactive) |
| CCOc1cc(NC(=O)c2cnccn2)c(OCC)cc1NC(=O)c1ccc(C)cc1 | 22.8% (active) |
| COCCN(CCOC)S(=O)(=O)c1ccc(C(=O)Nc2nc3c(s2)CCc2ccccc2-3)cc1 | 12.8% (active) |
| COc1ccc(C2CC(c3ccccc3)=NN2C(=O)c2ccc(Cl)c([N+](=O)[O-])c2)cc1 (configuration not stated) | 4.95% (active) |

| Structure (SMILES) | activation |
| --- | --- |
| CCOC(=O)Cn1c(SC)nc2sc3c(c2c1=O)CC(C)(C)OC3 | -1.18% (inactive) |
| CCOc1ccc2nc(Nc3nc4ccc(NC(C)=O)cc4s3)sc2c1 | 35.2% (active) |
| CNC(=S)N/N=C/c1cn(Cc2ccc(C)cc2)c2ccccc12 | -1.46% (inactive) |
| c1ccc2c(c1)CSc1sccc1C2=C1CCNCC1 | -2.25% (inactive) |
| CCOc1ccc(C(=O)Nc2cc(OC)ccc2OC)cc1 | -2.67% (inactive) |
| CN(C)S(=O)(=O)c1cccc(NC(=S)N/N=C/C(=O)c2ccccc2)c1 | 0.25% (inactive) |
| CCn1c(SCc2ccc(C)cc2)nnc1-c1nn(-c2ccccc2)ccc1=O | -0.25% (inactive) |
| CCC(c1nnnn1C1CCCC1)N(Cc1cccs1)Cc1cc2cccc(C)c2[nH]c1=O (configuration not stated) | -1.09% (inactive) |
| CC1Cc2ccccc2N1C(=O)CSc1nnc(-c2ccc(S(=O)(=O)N3CCCC3)cc2)n1C (configuration not stated) | -1.17% (inactive) |
| O=[N+]([O-])c1ccccc1SNc1ccccn1 | 10.3% (active) |
| O=C(Nc1ccccc1F)c1ccccc1-c1ccccc1 | -0.61% (inactive) |
| C=CCn1c(Oc2ccc(C(=O)OC)cc2)nc2c1c(=O)n(C)c(=O)n2C | 16.4% (active) |
| CCCCOc1ccc(C(=O)NN2CCN(C)CC2)cc1 | 0.08% (inactive) |
| CCOC(=O)CSc1nc2sc3c(c2c(=O)[nH]1)CC(C)(C)OC3 | -2.5% (inactive) |
| CCOc1ccccc1NC(=O)c1cccnc1 | 0.49% (inactive) |
| CC1(C)CC(=O)C=C(NCCCN2CCCC2=O)C1 | -3.74% (inactive) |
| CN(c1ccccc1)c1nc(N)c([N+](=O)[O-])c(NCc2ccco2)n1 | 1.08% (inactive) |
| CCOc1ccc(Br)cc1CSC(=N)N | -1.41% (inactive) |
| COc1cc(NS(=O)(=O)c2ccc(N=Cc3c(C)[nH]n(-c4ccccc4)c3=O)cc2)nc(OC)n1 | -4.11% (inactive) |
| CCC1C(=O)c2ccccc2N(C)C1=O (configuration not stated) | -2.42% (inactive) |
| O=C(CSc1ncnc2scc(-c3ccccc3)c12)NCc1ccc2c(c1)OCO2 | -1.28% (inactive) |
| COc1cc(NC(=S)NCCSc2ccc(C)cc2)cc(OC)c1 | -1.5% (inactive) |
| Cc1ccc(C)c(N2CCN(S(=O)(=O)c3ccc4c(c3)oc(=O)n4C)CC2)c1 | -1.17% (inactive) |
